# Measurements: PubChem BioAssay (NCATS)
# “And” between values parts separate entries of the source, which are not always exact repeats. Equal values may be shown once. Records with an inconclusive call do not appear. Values without a mark were called inactive. The source made the active and inactive calls. Calls come from the whole dose curve; as a rule, active = well fitted curve in the direction sought with a large enough effect; inconclusive = small, poorly fitted or top-dose-only effect, or another doubt; inactive = no such curve, though single readings can be large; an effect the other way counts as inactive or inconclusive.
# Columns and labels:
# [1] = target: Cellular tumor antigen p53 (Homo sapiens) (UniProt P04637); test: Primary qHTS for small molecule compounds that upregulate eGFP-tagged delta133p53alpha (in N-terminal) cells. (AID 2060322); conditions: NCI-H358 eGFP-delta133p53alpha fluorescence, 24 h; activation: active compounds read high; note: nearly all actives have a fitted effect of over 75% in size;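 for activation: series mostly up to about 56 µM; 0% = DMSO vehicle and 100% = reference activator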
# How it was run: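 NCI-H358 cells pre-induced 24 h with 10 ng/ml doxycycline to express N-terminal eGFP-delta133p53alpha, then dosed 24 h at 37C without doxycycline; fixed, Hoechst-stained, GFP intensity by laser scanning cytometry, normalized to DMSO (0%) and 57.5 uM 5-azacytidine (100%).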
# [2] = BET inhibitor-based combinations targeting novel dependencies in MECOM-rearranged (r) AML: OCI-AML3 cell line (AID 2202232); conditions: Potency: OCI-AML3 viability; note: nearly all actives have a fitted effect of over 35% in size
# How it was run: (§1)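 Readout: CellTiter-Glo luminescence. Exposure: 48 h, 11 concentrations, 500 cells/well. Metric: AUC and within-line Z-AUC after DMSO/empty-well normalization.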
# [3] = BET inhibitor-based combinations targeting novel dependencies in MECOM-rearranged (r) AML: MV-4-11 cell line (AID 2202233); note: nearly all actives have a fitted effect of over 45% in size
# How it was run: (§2)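 Seeding density was 500 cells/well, and drug exposure lasted 48 hr under standard culture conditions. Read-out used CellTiter-Glo reagent with a 15 min room-temperature incubation before luminescence measurement; AUC and Z-AUC summarize the normalized responses.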
# [4] = BET inhibitor-based combinations targeting novel dependencies in MECOM-rearranged (r) AML: HNT-34 cell line (AID 2202234); note: nearly all actives have a fitted effect of over 35% in size
# How it was run: as §2
# [5] = BET inhibitor-based combinations targeting novel dependencies in MECOM-rearranged (r) AML: UCSD-AML1 cell line (AID 2202235); note: nearly all actives have a fitted effect of over 40% in size
# How it was run: as §2
# [6] = BET inhibitor-based combinations targeting novel dependencies in MECOM-rearranged (r) AML: AML-191 cell line (AID 2202236; note: nearly all actives have a fitted effect of over 35% in size)
# How it was run: as §1
# [7] = BET inhibitor-based combinations targeting novel dependencies in MECOM-rearranged (r) AML: AML-194 cell line (AID 2202237; note: nearly all actives have a fitted effect of over 40% in size)
# How it was run: as §1
# Potency is the fitted concentration of half-maximal effect.
# Chain of Cellular tumor antigen p53 (Homo sapiens) (P04637 whole entry, looked up): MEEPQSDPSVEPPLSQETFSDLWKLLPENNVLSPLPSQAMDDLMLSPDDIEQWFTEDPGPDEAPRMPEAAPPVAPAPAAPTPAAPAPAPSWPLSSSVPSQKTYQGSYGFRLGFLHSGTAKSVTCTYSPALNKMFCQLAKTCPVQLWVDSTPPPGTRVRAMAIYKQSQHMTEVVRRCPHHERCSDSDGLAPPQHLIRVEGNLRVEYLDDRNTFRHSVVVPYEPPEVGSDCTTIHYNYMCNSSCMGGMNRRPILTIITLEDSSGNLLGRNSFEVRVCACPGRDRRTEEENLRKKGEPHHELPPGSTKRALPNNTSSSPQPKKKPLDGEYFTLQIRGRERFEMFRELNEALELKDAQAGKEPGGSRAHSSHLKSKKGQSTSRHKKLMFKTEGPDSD
SMILES,activation [1],Potency [2],Potency [3],Potency [4],Potency [5],Potency [6],Potency [7],Potency [1]
O=C(Nc1nnc(-c2ccco2)o1)c1cc(-c2ccccc2)nc2ccccc12,-15%,14.8 µM (active),20.9 µM (active),10.5 µM (active),8.33 µM (active),11.8 µM (active),13.2 µM (active),–
COc1ccc2c3n(c(=NC(=O)c4cccnc4)nc2c1OC)CCN3,-16.5%,0.235 µM (active),0.148 µM (active),0.332 µM (active),–,0.468 µM (active),1.18 µM (active),–
CC(N)C12CC3CC(CC(C3)C1)C2 (configuration not stated),-14.2% and 12.7%,inactive,inactive,inactive,inactive,inactive,inactive,–
Oc1cc2c(cc1O)C1c3ccc(O)c(O)c3OCC1(O)C2 (configuration not stated),-7.38%,23.5 µM (active),23.5 µM (active),–,20.9 µM (active),–,–,–
C=C(C)[C@@H]1CC[C@]2(C)CC[C@]3(C)[C@H](CC[C@@H]4[C@@]5(C)CC[C@H](O)C(C)(C)[C@H]5CC[C@]43C)[C@@H]12,-1.45%,inactive,inactive,inactive,inactive,inactive,inactive,–
O=C(O)[C@H](Cc1c[nH]c2ccccc12)N1C(=O)c2ccccc2C1=O,-29%,inactive,inactive,inactive,3.32 µM (active),–,–,–
CCOC(=O)[C@H](CCc1ccccc1)N[C@H]1CS[C@H](c2cccs2)CN(CC(=O)O)C1=O,-24.3% and -1.2%,20.9 µM (active),20.9 µM (active),–,inactive,–,–,–
CCCCCCCCCCCCc1ccc(S(=O)(=O)Nc2nncs2)cc1,-6.63%,inactive,inactive,inactive,inactive,inactive,inactive,–
CCC(=O)O[C@]1(C(=O)SCF)[C@H](C)C[C@H]2[C@@H]3C[C@H](F)C4=CC(=O)C=C[C@]4(C)[C@@]3(F)[C@@H](O)C[C@@]21C,17.6% and 0.401%,inactive,inactive,inactive,inactive,inactive,–,–
CC1(CN2CCC(n3c(=O)[nH]c4ccccc43)CC2)OCc2ccccc2-n2cccc21 (configuration not stated),-25.4% and -3.95%,16.6 µM (active),14.8 µM (active),–,inactive,–,–,–
Oc1cccc(-c2nc(N3CCOCC3)c3oc4ncccc4c3n2)c1,27.8%,0.0661 µM (active),0.0525 µM (active),–,–,–,–,–
O=C(O)CCC1CCC(c2cc(F)ccc2F)(S(=O)(=O)c2ccc(Cl)cc2)CC1 (configuration not stated),33.4%,inactive,inactive,inactive,inactive,–,inactive,–
CCCCCCNC(=O)n1cc(F)c(=O)[nH]c1=O,-29.9% and -7.59%,1.86 µM (active),1.66 µM (active),–,7.42 µM (active),–,–,–
O=C1[C@H](Cc2ccc(O)cc2)N2C(=O)CCN(C(=O)NCc3ccccc3)[C@H]2CN1Cc1cccc2ccccc12,18.1%,9.34 µM (active),9.34 µM (active),5.25 µM (active),9.34 µM (active),–,–,–
CSc1cccc(Nc2ncc3cc(-c4c(Cl)cccc4Cl)c(=O)n(C)c3n2)c1,-0.477%,inactive,1.86 µM (active),–,–,–,–,–
NC(=O)N1CCC(CC(=O)N2CCC([C@H]3c4ncc(Br)cc4CCc4cc(Cl)cc(Br)c43)CC2)CC1,7.44%,1.18 µM (active),16.6 µM (active),11.8 µM (active),3.72 µM (active),–,–,–
CNC(=O)c1cc(Oc2ccc(NC(=O)Nc3cc(C(C)(C)C)nn3-c3ccc4ncccc4c3)c(F)c2)ccn1,–,23.5 µM (active),0.0468 µM (active),0.148 µM (active),16.6 µM (active),20.9 µM (active),20.9 µM (active),5.36 µM (active)
O=C1CN2Cc3c(ccc(Cl)c3Cl)N=C2N1,-11.4%,inactive,inactive,inactive,inactive,inactive,inactive,–
O=C(O)[C@H](O)[C@@H](O)[C@H](O[C@@H]1O[C@H](CO)[C@H](O)[C@H](O)[C@H]1O)[C@H](O)CO,-12.6%,inactive,inactive,inactive,inactive,–,inactive,–
Cc1c(C(=O)NN2CCCCC2)nn(-c2ccc(Cl)cc2Cl)c1-c1ccc(Cl)cc1,8.47% and -3.72%,inactive,20.9 µM (active),–,inactive,–,–,–
